# Screening data deposited in PubChem BioAssay by several laboratories.
# Most compounds without a hit are left out; they make up all but 1.8% or so of the library.
# bovine MsrA act: activates bovine MsrA enzyme. purified bovine MsrA, absorbance read-out. 360,000 compounds, 0.3% hits. activation, % at 10.6 µM; in the data active means activation above about 7.5%;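 further: 0% = vehicle and 100% = reference activator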
# GC-B act: GC-B (human) receptor activation. P20594. AID 1920062. activation, % at 10 µM. HEK293-GC-B cells, CNP EC30, cGMP TR-FRET; 0% at EC30 CNP, 100% saturating CNP. 370,000 compounds, 0.11% hits;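 active means activation at 10 µM reaching about 35% in either raw or pattern-adjusted values, limit read from the data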
# GC-A act: GC-A (human) enzyme activation | AID 1671463 | activation, % at 10 µM | HEK293 GC-A cells, cGMP TR-FRET, EC30 ANP; 0% at EC30 ANP, 100% saturating ANP | P16066 | 370,000 compounds, 0.14% hits; in the data active means activation above about 40%
# Target sequence (P16066 whole entry, looked up): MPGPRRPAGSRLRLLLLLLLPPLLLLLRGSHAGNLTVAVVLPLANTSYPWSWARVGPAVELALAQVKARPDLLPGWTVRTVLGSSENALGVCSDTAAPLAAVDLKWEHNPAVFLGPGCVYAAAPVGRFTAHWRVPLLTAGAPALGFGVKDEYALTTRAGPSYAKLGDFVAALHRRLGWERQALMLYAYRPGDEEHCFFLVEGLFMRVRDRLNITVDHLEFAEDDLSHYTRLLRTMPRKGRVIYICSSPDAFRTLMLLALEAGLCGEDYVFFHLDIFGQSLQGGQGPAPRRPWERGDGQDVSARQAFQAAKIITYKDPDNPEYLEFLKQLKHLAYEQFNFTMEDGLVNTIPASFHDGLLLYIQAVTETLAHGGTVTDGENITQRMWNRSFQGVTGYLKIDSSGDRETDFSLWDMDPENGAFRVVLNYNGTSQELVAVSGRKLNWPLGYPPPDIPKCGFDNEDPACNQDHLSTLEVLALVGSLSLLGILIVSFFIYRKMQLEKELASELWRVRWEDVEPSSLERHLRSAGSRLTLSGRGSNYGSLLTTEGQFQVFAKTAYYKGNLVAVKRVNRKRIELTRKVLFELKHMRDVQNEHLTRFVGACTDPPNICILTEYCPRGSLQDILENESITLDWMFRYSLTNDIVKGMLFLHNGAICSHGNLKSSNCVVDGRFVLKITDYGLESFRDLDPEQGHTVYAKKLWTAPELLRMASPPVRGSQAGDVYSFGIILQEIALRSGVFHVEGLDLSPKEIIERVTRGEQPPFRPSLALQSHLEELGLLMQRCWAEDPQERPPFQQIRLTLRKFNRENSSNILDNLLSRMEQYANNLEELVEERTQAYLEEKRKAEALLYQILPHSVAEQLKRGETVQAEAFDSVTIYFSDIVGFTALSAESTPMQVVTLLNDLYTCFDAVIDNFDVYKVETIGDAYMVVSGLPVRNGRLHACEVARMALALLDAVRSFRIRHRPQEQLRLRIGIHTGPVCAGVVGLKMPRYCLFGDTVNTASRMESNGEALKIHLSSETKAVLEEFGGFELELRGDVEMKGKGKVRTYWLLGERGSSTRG
# MsrA inh: inhibitors of bovine MsrA; purified bovine MsrA, absorbance read-out; inhibition, % at 15.5 µM; 360,000 compounds, 0.75% hits; AID 651718; in the data active means inhibition above about 4.5%;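 further: 0% = vehicle wells with enzyme and 100% = reference inhibitor wells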
# HTR2A ag: mouse HTR2A agonism via beta-arrestin recruitment; CHO-K1 mHTR2A beta-arrestin complementation, luminescence; percent of 30 µM serotonin response; 360,000 compounds, 0.66% hits; AID 624169; activation, % at 7.6 µM;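 active means activation above a run cutoff, the mean activation of all tested compounds plus 3 SD, cut at about 14% in these data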;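 further: 0% = plate median of compound wells and 100% = 30 µM serotonin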
# OPRM1 ag: OPRM1 agonism in mouse HTR2A counterscreen; U2OS OPRM1 beta-arrestin PathHunter, luminescence; DMSO 0%, DAMGO 9.3 µM 100%; activation, % at 9.3 µM; shares compounds with HTR2A ag; 2,300 compounds, 5.3% hits;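 active means mean activation above the mean of DMSO-only wells plus 3 SD, cut at about 0.5% in these data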
# m5-HT2A ag conf: mouse HTR2A agonism confirmed. shares compounds with HTR2A ag. CHO-K1 PathHunter beta-arrestin recruitment, luminescence; DMSO 0%, 30 µM serotonin 100%. activation, % at 7.6 µM. 2,300 compounds, 19% hits;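 active means mean activation across triplicates above the hit threshold derived in the original primary screen, cut at about 15% in these data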
# Active calls of the source: *; . = not tested or not shown.
SMILES,bovine MsrA act,GC-B act,GC-A act,MsrA inh,HTR2A ag,OPRM1 ag,m5-HT2A ag conf
CCn1c(SCC(=O)Nc2ccccc2-c2ccccc2)nnc1-c1cnccn1,.,0.2,-1.0,.,.,.,.
CCCCOCCCNC(=O)C[C@H]1C[C@@]2(C(=O)OC)C(=C[C@H](C(C)C)O[C@@H]2C2CC2)N(Cc2ccc(Cl)cc2Cl)C1=O,.,-3.6,-14.2,.,.,.,.
Cc1cc(NC(=O)COC(=O)C2CCN(C(=O)c3ccc(Cl)cc3)CC2)no1,-2.2,0.3,-4.4,-1.0,5.4,.,.
CCN1CCN(C(CNS(=O)(=O)c2ccc(OC)c(C)c2)c2cccnc2)CC1 (stereo not given),-3.7,0.1,0.6,0.5,20.2*,-0.7,-3.2
CC1CCN(CCCn2c(SCC(=O)Nc3ccccc3Cl)nc3ccccc3c2=O)CC1,-1.7,-6.3,-6.1,-0.4,42.8*,-0.3,23.8*
Nc1ccc(N2CCN(c3ccc(Cl)c(Cl)c3)CC2)cc1,2.8,2.0,-1.6,-1.3,34.6*,-0.4,-4.7
C=CCN1C(=O)C(O)(CC(=O)c2ccc(N)cc2)c2ccccc21 (stereo not given),-4.1,3.5,6.6,3.1,23.0*,-0.7,-4.3
O=C(Nc1ccccc1)Nc1c(-c2ccccc2)nc2ncccn12,.,-1.4,4.0,.,.,.,.
CCCN1CCC(=NNc2ccc(S(=O)(=O)N3CCOCC3)cc2[N+](=O)[O-])CC1,-10.5,5.8,-4.8,-0.8,17.1*,0.2,1.4
CC1=C(C(=O)N(C)C)CC(CC(=O)NC2CCCCC2)C(=O)N1CCCN1CCCC1=O (stereo not given),-7.7,4.0,1.5,0.3,15.5*,-0.7,-3.8
Cc1cc(NC(=O)COC(=O)C2CCN(S(=O)(=O)c3cccc(Cl)c3Cl)CC2)no1,0.8,1.4,-1.4,1.2,23.7*,-0.6,-3.6
Cc1ccc(F)cc1-c1nc(NCC2CC2)nc2ccsc12,4.8,-5.2,-4.4,-0.7,15.9*,-0.2,0.5
CCOc1ccc(/C=C\c2nc(O)c([N+](=O)[O-])c(=O)[nH]2)cc1OCC,-1.4,4.0,6.9,0.1,14.6*,-0.6,-2.6
CN(C(=O)c1cccc(NC(=O)Cc2ccc(NC(=O)C3CCCN(C(=O)CCc4ccccc4)C3)cc2)c1)C1CC1 (stereo not given),-3.0,4.9,2.8,-1.3,16.4*,1.1*,-1.3
CC1CCN(c2ccc(C(=O)O)cc2NS(=O)(=O)c2ccc(Cl)s2)CC1,.,-6.3,2.4,.,.,.,.
O=C(O)c1cccc2c1-c1ccc([N+](=O)[O-])cc1C2=O,-1.4,0.1,2.8,3.0,-1.7,.,.
Cc1ccc(C(=O)NCCNC(=O)CN2CCOCC2)cc1,-0.4,2.6,1.8,-0.9,14.6*,-0.6,-2.4
C=CCN1C(=O)[C@H](CC(=O)N2CCC(c3ccccc3)CC2)[C@@]2(C(=O)OCC)CCCC=C12,.,0.1,0.1,.,.,.,.
COc1ccc(S(=O)(=O)N/N=C\c2ccccc2F)cc1,-12.7,-1.6,-0.3,2.1,14.7*,-0.8,-4.9
COC(=O)[C@]12C[C@H](CC(=O)NCCc3ccccc3OC)C(=O)N(Cc3cccc4ccccc34)C1=C[C@H](COCc1ccccc1)O[C@@H]2C,.,-0.4,2.6,.,.,.,.
Cc1cccc(NC(=O)CCS(=O)(=O)c2ccccc2)c1C,.,4.0,5.0,.,.,.,.
CC(C)CC(=O)N1CCN(Cc2ccc3c(c2)OCO3)CC1,-0.8,-3.8,1.3,0.1,18.5*,0.6*,36.4*
N=c1sccn1CC(=O)Nc1cccc2ccccc12,-4.2,-3.5,0.0,-0.8,19.6*,-0.5,7.2
COc1ccc(/C=N/Nc2cc(C)nc(-n3nc(C)cc3C)n2)cc1,-3.2,-6.7,5.1,3.1,-11.5,.,.
COC(=O)c1ccc(NC(=O)CS(=O)(=O)Cc2ccccc2)cc1,-1.3,0.7,-2.3,-0.1,0.0,.,.
SMILES,bovine MsrA act,GC-B act,GC-A act,MsrA inh,HTR2A ag,OPRM1 ag,m5-HT2A ag conf
COCC(=O)Nc1c(C(=O)Nc2ccccc2OC)oc2ccccc12,-2.0,-3.4,5.0,0.3,14.6*,0.1,-5.9
N#C/C(=C\c1ccc[nH]1)C(=O)Nc1ccccc1F,-5.7,0.6,5.8,3.1,-0.7,.,.
O=C(NC(=O)N1CCN(c2cccc(Cl)c2)CC1)c1ccccc1,-4.3,0.4,-2.6,-0.8,15.0*,-0.4,3.9
Cc1cc(C)c(C)c(S(=O)(=O)N2CCN(C(=O)c3ccccn3)CC2)c1C,-2.1,7.8,1.4,-0.3,15.8*,1.1*,4.0
CC1CCCCC1NC(=O)COC(=O)c1cccn1C (stereo not given),-5.4,-8.8,-4.9,-0.2,15.4*,-0.5,-5.0
CCCCCN1CCCCC(NC(=O)c2ccccc2C)C1=O (stereo not given),.,-4.5,0.3,.,.,.,.
Cc1ccccc1CNC(=S)OC1CCC12CCC(c1ccccc1)CC2 (stereo not given),.,-2.1,0.7,.,.,.,.
CCc1nc2c3cnn(-c4cc(Cl)ccc4C)c3ncn2n1,-13.8,-8.2,-8.5,0.9,16.4*,-0.6,-2.7
CCCCCC(=O)Nc1cccc(C2=NOC3(C2)C[C@H](C(N)=O)N(C(=O)COc2ccc(Cl)cc2)C3)c1 (stereo not given in full),-3.6,-5.8,-0.8,-0.5,21.7*,0.0,6.7
CC(C)(C)N(Cc1cn(CC2CCCCC2)nn1)S(=O)(=O)c1ccc(F)cc1Br,.,4.5,0.5,.,.,.,.
Cc1ccc(S(=O)(=O)NC(=O)Nc2cccc(S(=O)(=O)N(C)C)c2)cc1,-3.1,3.2,2.0,0.4,17.5*,-0.6,-0.3
O=C(Nc1ccccc1F)O[C@@H]1CC[C@@]23CCCN2C(=O)CCC[C@H]3C1,.,0.3,-0.9,.,.,.,.
Cc1csc(NC(=O)c2cc3c(s2)-c2ccccc2OC3)n1,-0.5,-15.8,-3.4,0.8,2.5,.,.
COc1nc(OC)nc(N2CCC(C(=O)NCc3ccccc3OC)CC2)n1,.,-1.0,1.9,.,.,.,.
Cc1ccc(C)c(N2CCN(S(=O)(=O)c3ccc4c(c3)CCN4C(=O)CCC(=O)O)CC2)c1,4.5,11.8,2.1,0.1,8.6,.,.
COc1ccccc1-c1noc(-c2ccccc2)n1,-4.2,-0.3,6.5,0.1,17.9*,-0.4,-4.1
O=C(O)c1ccccc1Nc1ccnc(C(F)(F)F)c1,0.1,-1.2,1.2,0.0,19.3*,-0.6,-0.7
